Assay results from PubChem BioAssay (NCI).
“And” between values parts separate entries of the source, which are not always exact repeats. Equal entries are not always repeated. About 83,000 compounds went through this panel and 20% of them were active in at least one assay; those are over-represented in the sample as a whole.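 A percent growth of 40 corresponds to 60% growth inhibition; 0 means no net growth; -100 means all cells died. Active threshold: below 10.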 The source made the active and inactive calls.

Assays:
Assay in all cases: NCI-60 one-dose screen, 48 h (100 = growth as untreated, 0 = no growth, -100 = all killed)
SK-MEL-2 melanoma = tested on: SK-MEL-2 melanoma
EKVX NSCLC = settings: 10 µM unless noted
SN12C renal = tested on: SN12C renal
UO-31 renal = tested on: UO-31 renal
TK-10 renal = tested on: TK-10 renal
ACHN renal = tested on: ACHN renal
CAKI-1 renal = tested on: CAKI-1 renal
A498 renal = tested on: A498 renal
CCRF-CEM leukemia = settings: 10 µM unless noted
MOLT-4 leukemia = tested on: MOLT-4 leukemia

Measured: growth

N#CSCc1c(Cl)cccc1Cl
inactive: SK-MEL-2 melanoma; 10 µM unless noted 102% | EKVX NSCLC 103% | SN12C renal; 10 µM unless noted 93.3% | UO-31 renal; 10 µM unless noted 40.2% | TK-10 renal; 10 µM unless noted 101% | ACHN renal; 10 µM unless noted 49.9% | CAKI-1 renal; 10 µM unless noted 47.7% | A498 renal; 10 µM unless noted 85.1% | CCRF-CEM leukemia 44.1% | MOLT-4 leukemia; 10 µM unless noted 90.9%

CN(C)C(=O)c1ccc(SC(=S)NCc2ccccc2)cc1
active: SK-MEL-2 melanoma; 100 µM 4.25% | SN12C renal; 100 µM -15.4% | UO-31 renal; 100 µM -67.4% | TK-10 renal; 10 µM unless noted -4.78% [100 µM] | ACHN renal; 100 µM -56.9% | CCRF-CEM leukemia 0.435% [100 µM] | MOLT-4 leukemia; 100 µM 3.1%
inactive: SK-MEL-2 melanoma; 10 µM 114% | EKVX NSCLC 69.5% [100 µM] | SN12C renal; 10 µM 103% | UO-31 renal; 10 µM 93.2% | ACHN renal; 10 µM 103% | CAKI-1 renal; 10 µM 102% | CAKI-1 renal; 100 µM 11.2% | A498 renal; 10 µM 114% | A498 renal; 100 µM 96.1% | MOLT-4 leukemia; 10 µM 111%

CCC1OC(OC)C=CC1=O (configuration not stated)
inactive: SK-MEL-2 melanoma; 10 µM unless noted 129% | EKVX NSCLC 89% | SN12C renal; 10 µM unless noted 94.7% | UO-31 renal; 10 µM unless noted 93.4% | TK-10 renal; 10 µM unless noted 110% | ACHN renal; 10 µM unless noted 113% | CAKI-1 renal; 10 µM unless noted 113% | A498 renal; 10 µM unless noted 90.3% | CCRF-CEM leukemia 94.5% | MOLT-4 leukemia; 10 µM unless noted 103%

O=C(/C=C/c1cccc(Cl)c1)c1ccccc1
inactive: SK-MEL-2 melanoma; 10 µM unless noted 109% and 100% | EKVX NSCLC 93.5% | SN12C renal; 10 µM unless noted 92.3% and 81% | UO-31 renal; 10 µM unless noted 77.7% and 70% | TK-10 renal; 10 µM unless noted 84.8% | ACHN renal; 10 µM unless noted 90.7% and 81.5% | CAKI-1 renal; 10 µM unless noted 90.8% and 75.4% | A498 renal; 10 µM unless noted 79.7% and 102% | CCRF-CEM leukemia 74.1% and 63.7% | MOLT-4 leukemia; 10 µM unless noted 90.7% and 86.1%

O=C1NC(=O)/C(=C/C=C/c2ccccc2)S1
inactive: EKVX NSCLC 62.5% | SN12C renal; 10 µM unless noted 50.6% | UO-31 renal; 10 µM unless noted 34.1% | TK-10 renal; 10 µM unless noted 91.8% | CAKI-1 renal; 10 µM unless noted 25.5% | A498 renal; 10 µM unless noted 69.7%
active: SK-MEL-2 melanoma; 10 µM unless noted -6.31% | ACHN renal; 10 µM unless noted 9.79%

O=C(Nc1cccc(Br)c1)Oc1cccc2cccnc12
inactive: SK-MEL-2 melanoma; 10 µM 85.8% | SN12C renal; 10 µM 99.4% | UO-31 renal; 10 µM 98.6% | UO-31 renal; 100 µM 26% | TK-10 renal; 10 µM 118% | TK-10 renal; 100 µM 112% | ACHN renal; 10 µM 103% | ACHN renal; 100 µM 15.4% | A498 renal; 10 µM 97.5% | A498 renal; 100 µM 98.6% | CCRF-CEM leukemia 14.4% [100 µM] | MOLT-4 leukemia; 10 µM 115%
active: SK-MEL-2 melanoma; 100 µM 9.32% | EKVX NSCLC -17.3% [100 µM] | SN12C renal; 100 µM -26.1% | MOLT-4 leukemia; 100 µM -0.787%

COc1cc(NS(C)(=O)=O)ccc1Nc1c2ccccc2nc2ccccc12
inactive: SK-MEL-2 melanoma; 10 µM unless noted 96.5% [2.5 µM] | EKVX NSCLC 58.8% [2.5 µM] | SN12C renal; 2.5 µM 17.7% | UO-31 renal; 10 µM unless noted 34.3% [2.5 µM] | TK-10 renal; 2.5 µM 66.1%
10.6% (inactive) [middle of 4 runs]: SN12C renal; 10 µM
active: TK-10 renal; 250 µM -95.2% and -100% | ACHN renal; 10 µM unless noted 2.39% [2.5 µM] | A498 renal; 10 µM unless noted -7.27% [2.5 µM] | CCRF-CEM leukemia 3.36% [2.5 µM] | MOLT-4 leukemia; 10 µM unless noted 1.03% [2.5 µM]

N#CC1C(=O)SC2c3ccccc3C(=O)c3ccccc3C12 (configuration not stated)
inactive: SK-MEL-2 melanoma; 10 µM unless noted 98.5% | EKVX NSCLC 107% | SN12C renal; 10 µM unless noted 101% | UO-31 renal; 10 µM unless noted 89.5% | TK-10 renal; 10 µM unless noted 99.5% | ACHN renal; 10 µM unless noted 114% | CAKI-1 renal; 10 µM unless noted 88% | A498 renal; 10 µM unless noted 105% | CCRF-CEM leukemia 95% | MOLT-4 leukemia; 10 µM unless noted 99.6%

O=C(/C=C\c1ccccc1)N1c2ccccc2CC1c1c[nH]c2ccccc12 (configuration not stated)
inactive: SK-MEL-2 melanoma; 10 µM unless noted 61.3% | EKVX NSCLC 66% | SN12C renal; 10 µM unless noted 74.3% | UO-31 renal; 10 µM unless noted 40.1% | TK-10 renal; 10 µM unless noted 77.8% | ACHN renal; 10 µM unless noted 79.4% | CAKI-1 renal; 10 µM unless noted 62.8% | A498 renal; 10 µM unless noted 54.2% | CCRF-CEM leukemia 68.6% | MOLT-4 leukemia; 10 µM unless noted 44.3%

Cc1ccnc(NC(c2ccccc2)c2ccc3cccnc3c2O)c1 (configuration not stated)
inactive: SK-MEL-2 melanoma; 10 µM unless noted 50.4% | EKVX NSCLC 33.5% | SN12C renal; 10 µM unless noted 38.8% | UO-31 renal; 10 µM unless noted 14.8% | TK-10 renal; 10 µM unless noted 58.3% | ACHN renal; 10 µM unless noted 28.5% | CAKI-1 renal; 10 µM unless noted 14.7% | A498 renal; 10 µM unless noted 77.3% | CCRF-CEM leukemia 16.4% | MOLT-4 leukemia; 10 µM unless noted 18%
